# Compound activity (PubChem BioAssay)
# Rows were chosen to be rich in hits. Some 3.5% of all compounds tested hit in one or more screens of this group.
# Tau fibril ThT: qHTS for Inhibitors of Tau Fibril Formation, Thioflavin T Binding; Microtubule-associated protein tau (Homo sapiens), P10636; recombinant tau K18 P301L, heparin-induced fibrillization, ThT fluorescence; Potency, µM (series often up to 57.4 µM), for the others: at the top dose activity, negative = inhibition, hits mostly inhibitors; 2.1% of 270,000 active; AID 1460, 2008; also: nearly all actives have a fitted effect of over 55% in size
# Target sequence (P10636 561-689 P618L limits assumed): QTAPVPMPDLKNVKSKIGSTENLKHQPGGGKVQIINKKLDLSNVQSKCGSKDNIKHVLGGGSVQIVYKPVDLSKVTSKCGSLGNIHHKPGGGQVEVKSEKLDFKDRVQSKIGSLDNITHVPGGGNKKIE
#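 Tau K18 P301L fragment (15 uM unlabeled plus 0.24 uM Alexa 594-labeled) in 100 mM sodium acetate pH 7 with compound, fibrillization induced by 20 uM heparin for 6 hr at 37 C. Thioflavin T (30 uM) added, fluorescence read after 1 hr (ex 450, em 510 nm).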
# Tau fluor cs: Counterscreen qHTS for Inhibitors of Tau Fibril Formation, Fluorescence Polarization. tau K18 P301L Alexa594 fluorescence, heparin fibrillization. Potency, µM (top dose mostly 57.7 µM), without a hit: at the top dose activity change, negative = decrease. 0.93% of 280,000 active. AID 1463, 2008; also: nearly all actives have a fitted effect of over 55% in size
#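 Human K18 P301L tau (15 uM unlabeled plus 0.24 uM Alexa 594-labeled, final) in 100 mM sodium acetate pH 7 was mixed with compound and 20 uM heparin and incubated 6 hr at 37 C.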
# TRb SRC2 PPI: qHTS for Inhibitors of the Interaction of Thyroid Hormone Receptor and Steroid Receptor Coregulator 2. Thyroid hormone receptor beta (Homo sapiens), P10828. TRbeta-SRC2 peptide binding, fluorescence polarization; receptor liganded with 1 µM T3. 0.065% of 280,000 active. Potency, µM (series often up to 106 µM), without a hit: at the highest dose activity change, negative = inhibition, actives largely listed as inhibitors;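 also: plate controls were bound peptide for no effect and peptide without receptor for full effect; nearly all actives have a fitted effect of over 50% in size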
#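 Read-out is fluorescence polarization (555 nm excitation, 632 nm emission) of a Texas Red SRC2 coactivator peptide; loss of signal reflects blocked binding to human TRb ligand-binding domain in the presence of 1 uM T3.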
# TR SRC2 fluor cs: Total Fluorescence Counterscreen for Inhibitors of the Interaction of Thyroid Hormone Receptor and Steroid Receptor Coregulator 2 | Potency, µM (highest dose often 106 µM), inactives show at the highest dose fluorescence change, negative = quenching | TRb/SRC2 Texas Red total fluorescence interference | 0.29% of 280,000 active; active = well fitted curve in either direction with a large enough effect; inconclusive = small, poorly fitted or top-dose-only effect
#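 Human TRβ ligand-binding domain (0.6 uM) and Texas Red SRC2 peptide (20 nM) in Tris buffer with 1 uM T3 and 5% DMSO were incubated with pinned compound for 5 hr at ambient temperature. Total fluorescence was computed as S + 2P (555/632 nm).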
# Tau FP inhib: qHTS for Inhibitors of Tau Fibril Formation, Fluorescence Polarization; Potency, µM (top dose mostly 57.7 µM), without a hit: at the highest dose activity, negative = inhibition, hits mostly inhibitors; 0.39% of 280,000 active; K18 P301L tau heparin fibrillization, Alexa594 FP, 6 h; also: nearly all actives have a fitted effect of over 55% in size
#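 Heparin (20 uM) drove fibril formation of recombinant tau K18 P301L, 15 uM unlabeled with 0.24 uM Alexa 594 label, for 6 hr at 37 C in 100 mM sodium acetate pH 7. Fluorescence polarization (555/632 nm) read 1 hr after 30 uM ThT.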
# JMJD2E inh: qHTS Assay for Inhibitors of Human Jumonji Domain Containing 2E (JMJD2E); Lysine-specific demethylase 4E (Homo sapiens), B2RXH2; JMJD2E catalytic domain, FDH-coupled NADH fluorescence (FDH is formaldehyde dehydrogenase); Potency, µM (highest dose often 57.1 µM), for inactives: at the highest dose activity change, negative = inhibition, usual class: inhibitors; 1.6% of 230,000 active; active = well fitted inhibition curve with a large enough effect, not every such curve was filed as active; inconclusive = small, poorly fitted or top-dose-only effect, or another doubt; inactive = no such curve, though single readings can be large or run the other way;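 also: 0% = wells with enzyme and -100% = buffer wells without enzyme; nearly all actives have a fitted effect of over 50% in size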
# Target sequence (B2RXH2 1-337 limits assumed): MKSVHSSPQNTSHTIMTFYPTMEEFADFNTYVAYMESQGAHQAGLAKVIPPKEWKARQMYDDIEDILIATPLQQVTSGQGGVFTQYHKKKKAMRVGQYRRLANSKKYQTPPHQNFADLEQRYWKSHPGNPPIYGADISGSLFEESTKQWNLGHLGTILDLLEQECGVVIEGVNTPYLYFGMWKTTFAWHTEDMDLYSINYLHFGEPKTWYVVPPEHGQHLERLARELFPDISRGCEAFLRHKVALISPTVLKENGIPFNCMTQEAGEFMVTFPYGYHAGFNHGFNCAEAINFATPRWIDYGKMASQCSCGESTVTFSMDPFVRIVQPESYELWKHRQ
# * marks the source's active call; other numbers are inactive results; ? = inconclusive; nt = no result given; ! = not active in a repeat; [ ] = remark or other dose. Unless noted, calls follow the shape of the dose curve; as a rule, active = well fitted curve in the direction sought with a large enough effect; inconclusive = small, poorly fitted or top-dose-only effect, or another doubt; inactive = no such curve, though single readings can be large; an effect the other way counts as inactive or inconclusive. Unless noted, % is scaled to controls: 0 for no effect and ±100 for the full control effect; potency is read from the fitted curve at half-maximal effect.
SMILES,Tau fibril ThT,Tau fluor cs,TRb SRC2 PPI,TR SRC2 fluor cs,Tau FP inhib,JMJD2E inh
CC1CCCCC1NC(=O)COC(=O)c1c2c(nc3ccccc13)/C(=C/c1ccco1)CC2 (stereo unspecified),?,-16%,-2%,?,-9%,16µM*
O=C(/C(=C/O)N=Nc1ccccc1Cl)c1ccccc1,28µM*,-21%,4%,-6%,-11%,-2%
COc1cccc(-c2nc(SCC(=O)Nc3ccc4c(c3)OCCO4)c(-c3ccccc3)[nH]2)c1,?,5.6µM*[quencher],4%,-1%,-10%,nt
N=C1/C(=C\c2ccc(-c3cccc(C(=O)O)c3)o2)C(=O)N=C2SC=C(c3ccccc3)N12,2.5µM*,-8%,7%,-26%,8%,?
CCCN(CCC)CC(O)CN(c1cc([N+](=O)[O-])ccc1OC)S(=O)(=O)c1ccccc1 (stereo unspecified),-3%,-8%,-4%,-7%,1%,3%
CNc1ccc(/C=C(\CCC(=O)O)c2nc3ccccc3s2)cc1[N+](=O)[O-],3.2µM*,?,3%[53 µM],-4%[53 µM],-16%,3%
FC(F)(F)c1cccc(-c2ccc(/C=N/Nc3nncc(-c4ccccc4)n3)o2)c1,?,-17%,4%,-1%,7%,5%
COc1nc(N)c(S(=O)(=O)c2ccccc2)cc1C#N,-7%,-7%,-5%,0%,3%,?
CC(=O)Nc1cccc(NC(=O)Cn2cnc3c(oc4ccccc43)c2=O)c1,?,?,2%,8%,-12%,nt
O=c1cc(-c2ccccc2Cl)oc2cc(O)cc(O)c12,4%,-5%,-5%,1%,-1%,1%
Cc1ccc(CNc2oc(C)nc2C#N)cc1,?,11µM*[quencher],1%,-2%,?,-9%
CCc1nnc(NC(=O)CSc2nc3c(cc2C#N)CCCC3)s1,3.2µM*,-19%,1%,-1%,1%,?
O=C(NC(=S)Nc1ccc(N2CCOCC2)cc1)c1ccco1,?,-11%,2%,-3%,-1%,10%
O=C(Nc1ccc(NC(=O)C23CC4CC(CC(C4)C2)C3)cn1)c1ccco1,7%,4%,20%,2%,0%,?
Cc1cc(Nc2ccccc2)nn1C(=O)c1ccc(Br)cc1,-9%,7.9µM*[quencher],-3%,0%,10%,-7%
O=C(O)CC12CSc3[nH]c(=O)sc3C1c1ccccc1OC2=O (stereo unspecified),25µM*,-19%,-7%,-4%,?,1%
Cc1ccc(-n2ncc(Br)c(Br)c2=O)cc1,16µM*,-19%,-4%,-5%,?,1%
Cc1cc(C)n2c(=S)[nH]nc2n1,?,-16%,-3%,0%,?,7.1µM*
CCc1ccc2[nH]c(=O)c(C(c3nnnn3Cc3ccco3)N3CCC(C)CC3)cc2c1 (stereo unspecified),-13%,-21%,-1%,-6%,6%,-20%
COc1cc(Cl)c(S(=O)(=O)NCCc2c(C)[nH]c3c(C)cccc23)cc1Cl,?,16µM*[quencher],-1%,-1%,22%,nt
O=C1CSC(=S)N1N1C(=O)c2cccc([N+](=O)[O-])c2C1=O,13µM*,-25%,-9%,-4%,?,-2%
CC1(C)CC1C(=O)Nc1ccc([N+](=O)[O-])cc1Br (stereo unspecified),-7%,-11%,0%,-6%,1%,-4%
CCN(CC)c1ccc(/C=N/NC(=O)CCC(=O)NCc2ccccc2)c(O)c1,-13%,-20%,2%,-1%,7%,25µM*
COC(=O)Cn1cccc1C(=O)c1ccccc1,-2%,-5%,2%,0%,1%,7%
Cc1cc(C)c2[nH]c(=O)c(C(c3nnnn3CC3CCCO3)N3CCC(C)CC3)cc2c1 (stereo unspecified),-24%,-15%,0%,3%,-13%,?
SMILES,Tau fibril ThT,Tau fluor cs,TRb SRC2 PPI,TR SRC2 fluor cs,Tau FP inhib,JMJD2E inh
Cc1ccc(O)c(NC(=O)c2noc3c2CCCC3)c1,?,?,-3%,-4%,13%,nt
Cc1cccc(C2=NN(c3ccc(Br)cc3)[C@@H](C(=O)N3CCOC3=O)[C@@H]2c2ccccc2)c1,-20%,?,-3%,0%,3%,nt
CCc1ccc(/C=C2\SC(N3CCCC3)=NC2=O)cc1,-5%,-14%,0%,-1%,5%,-6%
COc1ccc2[nH]cc(CCn3ccc(O)c(C/C=C/c4ccccc4)c3=O)c2c1,?,25µM*[quencher],-1%,-8%,?,-22%
Cc1cccc(CSCCNC(=O)CCSc2ccccc2)c1,-17%,-19%,-5%,-7%,-1%,2%
CC(=O)Oc1ccc(N2C(=O)C3C(C2=O)C(C(=O)c2ccc(Cl)cc2)N2CCCC32)cc1 (stereo unspecified),35µM*,-16%,-4%,0%,?,?
C=CCOC(=O)C1=C[C@H](c2cn(C(C)=O)c3ccccc23)[C@@H](CCCO)[C@H](OCC)O1,-13%,-12%,-6%,-4%,-7%,-14%
CCOc1ccc(/C=C/C(=O)c2cc(Br)ccc(=O)c2O)cc1,4.5µM*,?,-4%,-12%,?,32µM*
Oc1c(Br)cc(Br)cc1C=Nc1ccc2c(c1)OCO2,20µM*,-7%,7%,1%,?,3%
O=C(NCc1ccc(F)cc1)c1nnc(Cc2cccc(F)c2)o1,-11%,-18%,-3%,?,-2%,nt
Cc1ccc2cc3c(N)c(C(=O)N4CCOCC4)sc3nc2c1,?,-14%,3%,-2%,4%,-5%
Cc1ccc(CNC(=O)c2ccc(N3CCCC3)c(NC(=O)Nc3ccc(F)c(Cl)c3)c2)cc1,1%,?,-2%,0%,?,nt
O=C(NCc1cccc(F)c1)C1CCN(C(=O)c2sccc2-n2cccc2)CC1,-9%,-7%,-6%,25µM*![quencher],-2%,-1%
COC(=O)/C=C1\S/C(=N\N=C\CC(=O)OC)NC1=O,7.1µM*,-8%,9%,-3%,-4%,7%
Cc1cc(C(=O)NCc2ccccc2)c2c(C)nn(-c3cccc(F)c3)c2n1,-3%,?,7%,0%,?,nt
